# Compound activity (PubChem BioAssay)
# GCN5L2 inh: qHTS Assay for Inhibitors of GCN5L2. 390,000 tested, 0.21% active. Histone acetyltransferase KAT2A (Homo sapiens), Q92830. GCN5L2 HAT assay, ThioGlo1 CoA-SH fluorescence. Potency, µM (doses to about 58.9 µM), for the others: at the highest dose activity change, negative = inhibition, actives largely listed as inhibitors; further: potency means the concentration at half of the fitted maximal effect; on the % scale 0 is the no-effect control and ±100 the full control effect
# Target sequence (Q92830 whole entry, looked up): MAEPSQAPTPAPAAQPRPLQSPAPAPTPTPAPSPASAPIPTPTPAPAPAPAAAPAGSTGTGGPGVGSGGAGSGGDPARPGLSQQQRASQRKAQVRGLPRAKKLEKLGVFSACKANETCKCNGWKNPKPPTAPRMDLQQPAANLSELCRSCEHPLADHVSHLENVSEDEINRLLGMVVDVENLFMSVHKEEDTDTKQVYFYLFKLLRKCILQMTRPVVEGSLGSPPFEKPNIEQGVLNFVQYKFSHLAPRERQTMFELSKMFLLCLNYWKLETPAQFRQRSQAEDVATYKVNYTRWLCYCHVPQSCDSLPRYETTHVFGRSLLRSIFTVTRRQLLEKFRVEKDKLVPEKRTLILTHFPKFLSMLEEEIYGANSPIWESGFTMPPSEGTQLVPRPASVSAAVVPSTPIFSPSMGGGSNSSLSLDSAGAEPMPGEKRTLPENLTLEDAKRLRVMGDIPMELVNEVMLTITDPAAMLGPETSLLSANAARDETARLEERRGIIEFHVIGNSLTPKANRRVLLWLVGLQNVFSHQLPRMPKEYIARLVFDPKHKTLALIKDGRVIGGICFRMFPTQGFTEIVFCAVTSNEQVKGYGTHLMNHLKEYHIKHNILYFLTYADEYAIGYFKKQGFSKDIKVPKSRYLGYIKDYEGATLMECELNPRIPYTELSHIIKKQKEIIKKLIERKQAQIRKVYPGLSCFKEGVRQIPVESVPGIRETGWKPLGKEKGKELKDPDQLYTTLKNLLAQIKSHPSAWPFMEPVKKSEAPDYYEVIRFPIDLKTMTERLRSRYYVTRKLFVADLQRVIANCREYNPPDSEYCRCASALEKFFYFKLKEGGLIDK
#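 Compounds, pin-transferred from DMSO stocks, meet 20nM GCN5L2 for 15 min before the reaction begins with H3(1-25) peptide (75uM) and acetyl-CoA (70uM). Thiol-reactive ThioGlo1 reports CoA release over 20 min at room temperature.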
# Pol beta inh: qHTS Assay for Inhibitors of DNA Polymerase Beta. Pol beta primer extension/strand displacement, fluorescence kinetic. P06746. Potency, µM (series often up to 114 µM), for inactives: at the highest dose activity change, negative = inhibition, actives largely listed as inhibitors. AID 485314, 2010. 340,000 tested, 1.3% active; further: potency means the concentration at half of the fitted maximal effect; on the % scale 0 is the no-effect control and ±100 the full control effect
#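 Curves were derived by four-parameter Hill fits of normalized qHTS data. The kinetic fluorescent primer-extension read was taken at 0 and 10 min after 50 nM substrate, following a 15 min room-temperature preincubation of 10 nM enzyme with compounds.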
# Pol eta inh-1: qHTS for Inhibitors of Polymerase Eta; DNA polymerase eta (Homo sapiens), Q9Y253; recombinant Pol eta, fluorescent DNA replication assay; Potency, µM (titrated, usually from 114 µM), for the others: at the highest dose activity change, negative = inhibition, hits mostly inhibitors; 390,000 tested, 1.2% active; AID 588591, 2011; further: potency means the concentration at half of the fitted maximal effect; on the % scale 0 is the no-effect control and ±100 the full control effect
#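 Fluorescent replication assay: 50 nM final substrate added after a 15 min room-temperature compound preincubation with 10 nM enzyme. Signal taken at 0 min and again at 10 min.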
# Pol kappa inh-1: qHTS for Inhibitors of Polymerase Kappa; purified Pol kappa, fluorescent DNA synthesis assay, 10 min; AID 588579, 2011; 400,000 tested, 0.53% active; Potency, µM (series often up to 107 µM), without a hit: top-dose activity, negative = inhibition, most hits filed as inhibitors; DNA polymerase kappa (Homo sapiens), Q9UBT6; further: potency means the concentration at half of the fitted maximal effect; on the % scale 0 is the no-effect control and ±100 the full control effect
#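 Kinetic fluorescence readout at 0 and 10 min followed reaction start with substrate at 50 nM final. Beforehand, enzyme (10 nM Pol kappa) stood 15 min with compound at room temperature; buffer-only wells were negative controls.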
# POLI inh: qHTS for Inhibitors of Polymerase Iota; 390,000 tested, 1% active; DNA polymerase iota (Homo sapiens), Q9UNA4; Potency, µM (doses to about 115 µM), for the others: top-dose activity, negative = inhibition, most hits filed as inhibitors; AID 588590, 2011; Pol iota fluorescent replication assay, 10 min; further: potency means the concentration at half of the fitted maximal effect
#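 Pol iota at 10 nM preincubated 15 min with compounds at room temperature; reaction started with fluorescent substrate, 50 nM final. Fluorescence read kinetically at 0 and 10 min; buffer-only wells as negative control.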
# GLS inh: qHTS for Inhibitors of Glutaminase (GLS). Glutaminase kidney isoform, mitochondrial (Homo sapiens), O94925. GLS enzymatic activity, qHTS titration. Potency, µM (series often up to 45.5 µM), for the others: at the highest dose activity change, negative = inhibition, usual class: inhibitors. 410,000 tested, 0.21% active. AID 624170, 2012; further: potency means the concentration at half of the fitted maximal effect; on the % scale 0 is the no-effect control and ±100 the full control effect
#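 Enzyme dispensed in phosphate buffer (45 mM, pH 8.2, 0.02% Tween-20), compounds pinned in, then 1 mM L-glutamine solution and the glutamate oxidase–HRP–Amplex Red mix added; fluorescence read immediately and again after 30 min at room temperature.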
# Pol iota confirm: qHTS for Inhibitors of Polymerase Iota: Confirmatory Assay for Cherry-picked Compounds; shares compounds with Pol kappa inh-1; Pol iota primer extension, TAMRA/BHQ fluorescence; Potency, µM, actives largely listed as inhibitors; 1,500 tested, 77% active; AID 720496, 2013; further: potency means the concentration at half of the fitted maximal effect
# GALK confirm: Confirmation Assay for Inhibitors of Human Galactokinase (GALK); shares compounds with Pol eta inh-1; purified GALK, Kinase-Glo ATP depletion luminescence; Potency, µM (highest dose often 115 µM), inactives show at the highest dose activity, negative = inhibition, actives largely listed as inhibitors; 150 tested, 70% active
# GALK redox cs: Confirmatory Assay for Inhibitors of Human Galactokinase (GALK): Phenol-HRP redox assay counterscreen; 150 tested, 40% active; Phenol red-HRP H2O2 redox cycling, absorbance 600 nm; shares compounds with Pol eta inh-1; Potency, µM (highest dose often 115 µM), for inactives: at the highest dose activity change, negative = H2O2 signal, actives largely listed as inhibitors
# HEK293 tox: Secondary Assay for Inhibitors of Human Galactokinase (GALK): HEK-293 Cell Viability Assay. shares compounds with Pol eta inh-1. HEK-293 viability, ATP luminescence (CellTiter-Glo), 24/48 h. Potency, µM (titrated, usually from 46.1 µM), for inactives: at the top dose activity change, negative = cytotoxicity, actives largely listed as inhibitors. 170 tested, 10% active. AID 2547, 2010; further: potency means the concentration at half of the fitted maximal effect; on the % scale 0 is the no-effect control and ±100 the full control effect
# Pol kappa inh-2: qHTS for Inhibitors of Polymerase Kappa: Confirmatory Assay for Cherry-picked Compounds. AID 720501, 2013. shares compounds with Pol eta inh-1. Potency, µM, most hits filed as inhibitors. purified Pol-kappa, fluorescent strand-displacement substrate. 920 tested, 76% active; further: potency means the concentration at half of the fitted maximal effect
# Pol eta inh-2: qHTS for Inhibitors of Polymerase Eta: Confirmatory Assay for Cherry-picked Compounds. shares compounds with Pol eta inh-1. Pol eta primer extension, TAMRA/BHQ fluorescence, 10 min. Potency, µM, usual class: inhibitors. 2,600 tested, 64% active; further: potency means the concentration at half of the fitted maximal effect
# * hit, by the source's call; ? = inconclusive; nt = not tested or not shown; [ ] = another dose, or the depositor's remark. The list is not random: actives were taken first. Their share in the collection is about 2.4%. The call rests on the fitted dose curve; in most records, active means well fitted curve in the direction sought with a large enough effect; inconclusive means small, poorly fitted or top-dose-only effect, or another doubt; inactive means no such curve, though single readings can be large; an effect the other way counts as inactive or inconclusive.
SMILES,GCN5L2 inh,Pol beta inh,Pol eta inh-1,Pol kappa inh-1,POLI inh,GLS inh,Pol iota confirm,Pol eta inh-2,others
CC(=O)c1cccc(NC(=O)CCCSc2nc(-c3ccco3)cc(C(F)(F)F)n2)c1,-2%,-27%,?,-13%,-11%,-5%,nt,nt,
CN(CC(=O)Nc1c(Cl)cccc1Cl)C(=O)c1cccc(-n2cccc2)c1,-26%,nt,20µM*,79µM*,14µM*,?,17*,30*,
CC(C)(C)OC(=O)N1CCC(c2c(C(=O)N3CCN(c4ccccn4)CC3)cnn2-c2ccccc2Cl)CC1,0%,-1%,-11%,-5%,7%,2%,nt,nt,
NS(=O)(=O)c1ccc(NC2=CC(=O)C(=O)c3ccccc32)cc1,-1%,?,?,-17%,?,-6%,?,?,GALK confirm=15µM*;GALK redox cs=11µM*;HEK293 tox=7%
COc1ccc(-n2nc(C(=O)NCC(=O)Nc3ccccn3)c3ccccc3c2=O)cc1Cl,-14%,?,10µM*,-14%,1%,?,15*,?,
N=C1/C(=C/c2ccco2)C(=O)N=C2SC(CC(=O)N3CCCC3)=NN12,-28%,?,14µM*,?,16µM*,-9%,38*,24*,
O=C(Cc1ccc(OCCCc2ccccc2)cc1)NO,nt,nt,nt,-5%,13%,nt,nt,nt,
COc1ccc(OC)c(CCNC(=O)CCc2cn(Cc3cc(C)ccc3C)c3ccccc23)c1,-10%,?,-11%,-12%,0%,-9%,nt,nt,
O=C(O)Cc1c(Cl)ccc(Cl)c1Cl,-25%,nt,nt,13%[60.1 µM],nt,nt,nt,nt,
CC(=O)c1ccc(NC(=O)c2cc3c(=O)oc4ccc(C)cc4c3s2)cc1,-4%,-18%,-7%,-15%,?,-10%,nt,nt,
O=c1cc(N2CCNCC2)nc2sc(-c3ccncc3)nn12,nt,nt,nt,nt,nt,nt,27*,76*,
Brc1cccc[n+]1CCCC[n+]1ccccc1Br,nt,nt,nt,-6%,?,nt,nt,nt,
O=C(OCc1ccccc1)N1CCN(/[N+]([O-])=N/Oc2ccc([N+](=O)[O-])cc2[N+](=O)[O-])CC1,nt,nt,nt,-2%,26%,nt,nt,nt,
CCOC(=O)c1c(NC(=O)/C=C/c2ccc(C)cc2)sc(C(C)=O)c1C,-6%,-1%,-3%,-2%,6%,9%,nt,nt,
COC(=O)c1ccc(-c2ccc(C(c3c(C)[nH][nH]c3=O)c3c(C)[nH][nH]c3=O)o2)cc1,-21%,20µM*,25µM*,?,3.5µM*,-10%,?,76*,
COc1ccc(NC2=C(NC(C)=O)C(=O)c3ccccc3C2=O)cc1,-4%,7%,-7%,-17%,74%,-7%,nt,nt,
COc1ccc(C(=O)c2cn(CC(=O)Nc3ccc4c(c3)OCCO4)c3ccc(OC)cc3c2=O)cc1,-4%,8.9µM*,?,?,14µM*,-26%,7.5*,?,Pol kappa inh-2=6*
N=C1/C(=C\c2ccc(Br)o2)C(=O)N=C2SC(CC(=O)N3CCOCC3)=NN12,-20%,28µM*,18µM*,?,16µM*,1%,?,24*,
O=C(c1ccccc1)C(I)(I)N1CCOCC1,nt,nt,nt,-11%,7%,nt,nt,nt,
O=C(CN1C(=O)N/C(=C\c2cccn2-c2cccc(C(=O)O)c2)C1=O)Nc1ccc(Cl)cc1,nt,nt,nt,nt,nt,nt,60*,?,
COc1ccc(-c2nc3ccccc3n3c(-c4cccc(C)c4)c4c(=O)n(C)c(=O)n(C)c4c23)cc1OC,-6%,4%,-9%,-6%,-18%,3%,nt,nt,
O=C(Cn1c(=O)n(Cc2ccc3c(c2)OCO3)c(=O)c2ccc(C(=O)NC3CCCCC3)cc21)Nc1ccccc1F,1%,24%,-9%,11%,24%,-11%,nt,nt,
O=c1c2ccccc2c(C=Nc2cccc(O)c2)c(O)n1-c1ccc2c(c1)OCO2,-22%,40µM*,13µM*,-22%,?,-10%,?,?,
Cn1c(=O)n(C)c2cc(N3CCOCC3)c(NS(=O)(=O)c3ccc(Br)cc3)cc21,-9%,12%,0%,19%,5%,18%,nt,nt,
